Assay [1] can be described thus: NCI Yeast Anticancer Drug Screen. Data for the rad50 strain (AID 155).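 Note: 0% = growth of vehicle-only cultures of the same strain.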 Conditions: S. cerevisiae rad50 strain growth inhibition, stronger effect = higher value. An outline of the steps: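 Relative growth inhibition (compound vs vehicle) was measured in yeast with a defined repair-gene alteration.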
Assay [2] can be described thus: NCI Yeast Anticancer Drug Screen. Data for the mec2-1 strain (AID 157). Conditions: S. cerevisiae mec2-1 strain, stronger effect = higher value. An outline of the steps:
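Vehicle-treated cultures served as reference for growth inhibition of compound-exposed mec2-1 yeast.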

Assay [3] can be described thus: NCI Yeast Anticancer Drug Screen. Data for the sgs1 mgt1 strain (AID 161).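 Note: 0% = growth of cultures given vehicle only.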 Conditions: S. cerevisiae sgs1 mgt1 strain, stronger effect = higher value. An outline of the steps: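 Genetically altered yeast, compound exposure, growth inhibition relative to vehicle.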
The nature of assay [4]: NCI Yeast Anticancer Drug Screen. Data for the cln2 rad14 strain (AID 165).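 Note: 0% = growth equal to vehicle treated cultures.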 Conditions: S. cerevisiae cln2 rad14 strain, stronger effect = higher value. The method, boiled down:
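Each compound was tested on cln2 rad14 yeast. Inhibition of growth was calculated against vehicle-exposed controls.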

Assay [5] can be described thus: NCI Yeast Anticancer Drug Screen. Data for the bub3 strain (AID 167). Conditions: S. cerevisiae bub3 mutant strain, stronger effect = higher value. The method, boiled down:
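Screening used yeast with an engineered genetic alteration affecting cell cycle control. Compound-exposed cultures were compared with vehicle cultures, and reduced growth was taken as inhibition.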

Assay [6] can be described thus: NCI Yeast Anticancer Drug Screen. Data for the mlh1 rad18 strain (AID 175). Conditions: S. cerevisiae mlh1 rad18 strain growth inhibition, stronger effect = higher value. The method, boiled down: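 Vehicle-treated cultures served as the reference for growth inhibition in a yeast strain carrying DNA damage repair alterations exposed to each compound.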
[7] abbreviates: at 5.0 µM (retest, dose inferred, filed as 0.5).
Where [8] appears, read: at 50.0 µM (retest, dose inferred, filed as 5.0).

This is part of a sample that, as a whole, favours compounds with a hit. Of some 79,000 tested, about 15% had one in any assay. A number with no mark means an inactive call. Calls of active or inactive are those of the source. Cut-off read from the data, not from the text of the source: active = growth inhibition above about 70%; inactive = the rest.

`CC1(C(Cl)(Cl)Cl)C=CC(O)(C#CC2(O)C=CC(C)(C(Cl)(Cl)Cl)C=C2)C=C1` (stereo not given): the growth inhibition in assay [1] (setting [7]) was 94% (active); in assay [1] (setting [8]), 7%; in assay [1] (at 50.0 µM), 94.5% (active); in assay [2] (setting [7]), 91% (active); in assay [2] (setting [8]), 98% (active); in assay [2] (at 50.0 µM), 98.2% (active). Further, the growth inhibition was 81% (active) in assay [3] (setting [7]); -7% in assay [3] (setting [8]); 98.3% (active) in assay [3] (at 50.0 µM); 87% (active) in assay [4] (setting [7]); 97% (active) in assay [4] (setting [8]); 95.7% (active) in assay [4] (at 50.0 µM). Further, the growth inhibition is 98% (active) in assay [5] (setting [7]); 97% (active) in assay [5] (setting [8]); 95.4% (active) in assay [5] (at 50.0 µM); 93% (active) in assay [6] (setting [7]); 98% (active) in assay [6] (setting [8]); 97.8% (active) in assay [6] (at 50.0 µM).
For the compound `CCCCOc1c(OCCCC)c(=O)c1=O`, the growth inhibition was 78% (active) in assay [1] (setting [7]); 54% in assay [1] (setting [8]); -13.6% in assay [1] (at 50.0 µM); 88% (active) in assay [2] (setting [7]); 79% (active) in assay [2] (setting [8]); -48.5% in assay [2] (at 50.0 µM). Besides, the growth inhibition in assay [3] (setting [7]) was 14%; in assay [3] (setting [8]), 19%; in assay [3] (at 50.0 µM), -31.6%; in assay [4] (setting [7]), 37%; in assay [4] (setting [8]) it was 48%; in assay [4] (at 50.0 µM) it was 16.4%. Moreover, the growth inhibition in assay [5] (setting [7]) is 54%; in assay [5] (setting [8]) it was 54%; in assay [5] (at 50.0 µM) it was -26.6%; in assay [6] (setting [7]), 78% (active); in assay [6] (setting [8]), 55%; in assay [6] (at 50.0 µM), 40.5%.
Take `CSC(=S)N/N=C(\C)c1nccnc1C`: the growth inhibition is 5% in assay [1] (setting [7]); 98% (active) in assay [1] (setting [8]); 98.7% (active) in assay [1] (at 50.0 µM); 7% in assay [2] (setting [7]); 99% (active) in assay [2] (setting [8]); 98.9% (active) in assay [2] (at 50.0 µM). Besides, the growth inhibition in assay [3] (setting [7]) is 3%; in assay [3] (setting [8]), 98% (active); in assay [3] (at 50.0 µM), 98.7% (active); in assay [4] (setting [7]), -10%; in assay [4] (setting [8]) it was 97% (active); in assay [4] (at 50.0 µM), 98% (active). Further, the growth inhibition is 21% in assay [5] (setting [7]); 98% (active) in assay [5] (setting [8]); 99% (active) in assay [5] (at 50.0 µM); 5% in assay [6] (setting [7]); 98% (active) in assay [6] (setting [8]); 98.9% (active) in assay [6] (at 50.0 µM).
Turning to `Cc1ccc2nc(-[n+]3cc4ccccc4cc3C)ccc2c1`, the growth inhibition in assay [1] (setting [7]) is 9%; in assay [1] (setting [8]) it was 99% (active); in assay [1] (at 50.0 µM), 89% (active); in assay [2] (setting [7]), 1%; in assay [2] (setting [8]) it was 100% (active); in assay [2] (at 50.0 µM), 87.6% (active). Besides, the growth inhibition was 3% in assay [3] (setting [7]); 99% (active) in assay [3] (setting [8]); 89.3% (active) in assay [3] (at 50.0 µM); -1% in assay [4] (setting [7]); 83% (active) in assay [4] (setting [8]); 17.2% in assay [4] (at 50.0 µM). Also, the growth inhibition in assay [5] (setting [7]) was 1%; in assay [5] (setting [8]), 100% (active); in assay [5] (at 50.0 µM), 87.7% (active); in assay [6] (setting [7]) it was 5%; in assay [6] (setting [8]), 98% (active); in assay [6] (at 50.0 µM), 87.3% (active).
Consider `COc1cccc(C(=O)C(CN(C)C)CN(C)C)c1`, for which the growth inhibition in assay [1] (setting [7]) was 22%; in assay [1] (setting [8]), 70% (active); in assay [1] (at 50.0 µM) it was 12.2%; in assay [2] (setting [7]) it was 26%; in assay [2] (setting [8]), 69%; in assay [2] (at 50.0 µM), 30.2%. The growth inhibition was 24% in assay [3] (setting [7]); 88% (active) in assay [3] (setting [8]); 61% in assay [3] (at 50.0 µM); 24% in assay [4] (setting [7]); 79% (active) in assay [4] (setting [8]); 33% in assay [4] (at 50.0 µM). Also, the growth inhibition in assay [5] (setting [7]) was 24%; in assay [5] (setting [8]), 85% (active); in assay [5] (at 50.0 µM), 71.2% (active); in assay [6] (setting [7]), 30%; in assay [6] (setting [8]) it was 93% (active); in assay [6] (at 50.0 µM), 3%.
With `COc1cc(N=Nc2cccc(S(N)(=O)=O)c2)c2ccccc2c1N`, the growth inhibition was -6% in assay [1] (setting [7]); 98% (active) in assay [1] (setting [8]); 95.3% (active) in assay [1] (at 50.0 µM); -2% in assay [2] (setting [7]); 99% (active) in assay [2] (setting [8]); 97.7% (active) in assay [2] (at 50.0 µM). Also, the growth inhibition is 2% in assay [3] (setting [7]); 99% (active) in assay [3] (setting [8]); 97.4% (active) in assay [3] (at 50.0 µM); 34% in assay [4] (setting [7]); 98% (active) in assay [4] (setting [8]); 95.5% (active) in assay [4] (at 50.0 µM). The growth inhibition in assay [5] (setting [7]) is -5%; in assay [5] (setting [8]), 99% (active); in assay [5] (at 50.0 µM) it was 94.4% (active); in assay [6] (setting [7]) it was 5%; in assay [6] (setting [8]), 98% (active); in assay [6] (at 50.0 µM), 95.8% (active).
As for `Cc1cccc2cc3c(cc12)c(C)cc1ccccc13`, the growth inhibition in assay [1] (setting [7]) was -4%; in assay [1] (setting [8]), 6%; in assay [1] (at 50.0 µM), 64.4%; in assay [2] (setting [7]) it was -6%; in assay [2] (setting [8]), -9%; in assay [2] (at 50.0 µM), 75.1% (active). Moreover, the growth inhibition in assay [3] (setting [7]) was -4%; in assay [3] (setting [8]), 30%; in assay [3] (at 50.0 µM), 53%; in assay [4] (setting [7]), -1%; in assay [4] (setting [8]), 1%; in assay [4] (at 50.0 µM), 51%. Besides, the growth inhibition in assay [5] (setting [7]) is -22%; in assay [5] (setting [8]), -12%; in assay [5] (at 50.0 µM) it was 61%; in assay [6] (setting [7]) it was -17%; in assay [6] (setting [8]), 2%; in assay [6] (at 50.0 µM), 63.6%.
Take `Cc1cc([N+](=O)[O-])cc(Cl)c1O`: the growth inhibition in assay [1] (setting [7]) was -21%; in assay [1] (setting [8]), 51%; in assay [1] (at 50.0 µM), 79.1% (active); in assay [2] (setting [7]) it was -6%; in assay [2] (setting [8]) it was 79% (active); in assay [2] (at 50.0 µM), 88.3% (active). In addition, the growth inhibition in assay [3] (setting [7]) was -4%; in assay [3] (setting [8]), 87% (active); in assay [3] (at 50.0 µM), 88% (active); in assay [4] (setting [7]) it was 7%; in assay [4] (setting [8]), 69%; in assay [4] (at 50.0 µM) it was 85.2% (active). The growth inhibition in assay [5] (setting [7]) was -21%; in assay [5] (setting [8]), 66%; in assay [5] (at 50.0 µM), 82.3% (active); in assay [6] (setting [7]) it was -58%; in assay [6] (setting [8]), 64%; in assay [6] (at 50.0 µM) it was 80% (active).
Take `CCOC(=O)c1ccc([N+](=O)[O-])o1`: the growth inhibition is 5% in assay [1] (setting [7]); 24% in assay [1] (setting [8]); 94.4% (active) in assay [1] (at 50.0 µM); 4% in assay [2] (setting [7]); 11% in assay [2] (setting [8]); 53.1% in assay [2] (at 50.0 µM). For the same compound, the growth inhibition in assay [3] (setting [7]) was 3%; in assay [3] (setting [8]), 14%; in assay [3] (at 50.0 µM), 66.1%; in assay [4] (setting [7]), -1%; in assay [4] (setting [8]), 11%; in assay [4] (at 50.0 µM) it was 28.3%. Also, the growth inhibition in assay [5] (setting [7]) is 7%; in assay [5] (setting [8]), 49%; in assay [5] (at 50.0 µM) it was 91% (active); in assay [6] (setting [7]), 2%; in assay [6] (setting [8]) it was 30%; in assay [6] (at 50.0 µM), 83.7% (active).
As for `Cc1ccc2c(ccc(CC(=S)[S-])[n+]2C)c1`, the growth inhibition in assay [1] (setting [7]) was 10%; in assay [1] (setting [8]) it was 41%; in assay [1] (at 50.0 µM), 58.2%; in assay [2] (setting [7]), 11%; in assay [2] (setting [8]), 21%; in assay [2] (at 50.0 µM) it was 51.6%. The growth inhibition in assay [3] (setting [7]) is 11%; in assay [3] (setting [8]) it was 46%; in assay [3] (at 50.0 µM) it was 66.3%; in assay [4] (setting [7]), 10%; in assay [4] (setting [8]) it was 37%; in assay [4] (at 50.0 µM), 47.3%. In addition, the growth inhibition in assay [5] (setting [7]) was 3%; in assay [5] (setting [8]), 38%; in assay [5] (at 50.0 µM), 61.5%; in assay [6] (setting [7]), 4%; in assay [6] (setting [8]), 41%; in assay [6] (at 50.0 µM), 90.2% (active).

The values are drawn from PubChem BioAssay (NCI).
